High-throughput results (PubChem)
A selection: hits, their analogues and other compounds. The true share with any hit is near 19%.
HepG2 viability = kills HepG2 cells in TGF-b inhibitor counter-screen; HepG2 CAGA-GFP viability, ATP luminescence, 18 h; Potency, µM (doses to about 46.1 µM), for inactives: at the top dose activity change, negative = cytotoxicity, hits mostly cytotoxic; hit rate 0.76% among 410,000; note: potency is the fitted concentration of half-maximal effect
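HepG2 CAGA-GFP cells (1000/well, DMEM with 1% FBS) received compound, then TGF-beta at 500 pg/mL final, and were incubated 18 hours at 37 degrees C. Viability was read by CellTiter-Glo luminescence. Media-only wells were set as complete cell-killing and DMSO as no toxicity.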
IL-1B inflam inh = inhibitors of inflammasome signaling (IL-1 beta secretion) | THP-1 LPS/ATP IL-1B secretion, AlphaLISA, 16 h; hits give low values | activity change, % at 57.5 µM | hit rate 4.7% among 360,000; in the data active = activity change below about -50%; inconclusive = mostly about -30% to -49%; note: % is set by controls: 0 for no effect and ±100 for the full control effect
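THP-1 cells pretreated 1 hr with compounds (up to 57.5 uM final), then stimulated with LPS (250 ng/mL final) plus ATP (1.25 mM final); secreted IL-1B measured by AlphaLISA after 16 hr, decreased signal indicating inhibition.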
TDP1 cell CPT = DT40-hTDP1 cell growth loss with CPT; chicken DT40 Tdp1-/-;hTDP1 cells + 20 nM CPT, ATP luminescence, 48 h; Potency, µM (doses to about 46.2 µM), for the others: at the highest dose activity change, negative = growth inhibition, most hits filed as inhibitors; hit rate 12% among 420,000; AID 686979; note: potency is the fitted concentration of half-maximal effect; % is set by controls: 0 for no effect and ±100 for the full control effect; nearly all actives have a fitted effect of over 55% in size
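Chicken DT40 Tdp1-/- cells stably complemented with human TDP1 were seeded at 400 cells/well in medium containing 20 nM camptothecin, exposed to pin-transferred compounds, and grown at 37 °C for at least 48 hr. Viability was read as ATP luminescence.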
TDP1 block = blocks human tyrosyl-DNA phosphodiesterase 1. Q9NUW8. hit rate 0.28% among 350,000. Potency, µM (series often up to 130 µM), for the others: at the top dose activity change, negative = inhibition, usual class: inhibitors. recombinant TDP1, AlphaScreen DNA substrate cleavage; note: potency is the fitted concentration of half-maximal effect; % is set by controls: 0 for no effect and ±100 for the full control effect; nearly all actives have a fitted effect of over 40% in size
Target sequence (Q9NUW8 whole entry, looked up): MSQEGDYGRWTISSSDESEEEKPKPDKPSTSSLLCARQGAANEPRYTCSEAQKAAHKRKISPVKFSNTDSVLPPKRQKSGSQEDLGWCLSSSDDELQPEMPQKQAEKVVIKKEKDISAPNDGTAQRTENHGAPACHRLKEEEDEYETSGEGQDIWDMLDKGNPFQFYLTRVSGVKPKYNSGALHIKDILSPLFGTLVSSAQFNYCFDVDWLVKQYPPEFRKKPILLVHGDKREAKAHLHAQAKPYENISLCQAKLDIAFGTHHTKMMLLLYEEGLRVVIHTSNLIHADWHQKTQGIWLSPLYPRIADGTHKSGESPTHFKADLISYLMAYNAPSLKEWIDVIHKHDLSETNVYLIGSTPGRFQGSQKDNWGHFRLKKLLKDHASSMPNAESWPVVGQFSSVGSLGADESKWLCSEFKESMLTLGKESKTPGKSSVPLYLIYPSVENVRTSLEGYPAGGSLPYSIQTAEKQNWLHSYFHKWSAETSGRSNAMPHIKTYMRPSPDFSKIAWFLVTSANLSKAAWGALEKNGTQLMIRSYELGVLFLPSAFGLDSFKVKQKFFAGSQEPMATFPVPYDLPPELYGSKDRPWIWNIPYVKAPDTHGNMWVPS
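Here, a 5' biotin and 3' phosphotyrosine-FITC DNA oligonucleotide reports Tdp1 activity: intact substrate bridges AlphaScreen beads, while cleavage leaves a 3' phosphate and drops signal. All incubations at room temperature.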
TGFb inhibitor = inhibitors of TGF-b signaling; HepG2 CAGA-GFP TGF-b/SMAD3 reporter, GFP fluorescence, 18 h; TGF-beta stimulated, 500 pg/mL final; Potency, µM (highest dose often 46.1 µM), for the others: at the top dose activity, negative = inhibition, actives largely listed as inhibitors; hit rate 1.2% among 410,000; note: potency is the fitted concentration of half-maximal effect; % is set by controls: 0 for no effect and ±100 for the full control effect; nearly all actives have a fitted effect of over 65% in size
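Read-out: total well GFP (ex488/em500-530) summed from mean per-cell fluorescence. Cells: HEPG2 CAGA-GFP, 1% FBS DMEM, 18 h at 37 degrees C with 500 pg/mL final TGF-beta. Unstimulated wells served as the full-inhibition control; stimulated DMSO wells = 0%.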
DT40 TDP1 no CPT = qHTS for Inhibitors of human tyrosyl-DNA phosphodiesterase 1 (TDP1): qHTS in cells in absence of CPT | DT40 Tdp1-/- hTDP1 cells, no CPT, ATP luminescence, 48 h | Potency, µM (top dose mostly 46.2 µM), for inactives: at the highest dose activity change, negative = growth inhibition, usual class: inhibitors | hit rate 15% among 420,000 | AID 686978, 2013; note: potency is the fitted concentration of half-maximal effect; % is set by controls: 0 for no effect and ±100 for the full control effect; nearly all actives have a fitted effect of over 55% in size
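Growth of hTDP1-complemented DT40 Tdp1-knockout cells is measured by ATP luminescence after at least 48 hr compound exposure at 37 °C, with DMSO substituting for the 20 nM CPT used in the parallel screen.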
Numbers without * were called inactive; i = inactive; ? = inconclusive; . = no result shown; [ ] = another dose, or the depositor's remark. Unless noted, calls come from the whole dose curve; as a rule, active = well fitted curve in the direction sought with a large enough effect; inconclusive = small, poorly fitted or top-dose-only effect, or another doubt; inactive = no such curve, though single readings can be large; an effect the other way counts as inactive or inconclusive.

SMILES | HepG2 viability | IL-1B inflam inh | TDP1 cell CPT | TDP1 block | TGFb inhibitor | DT40 TDP1 no CPT
O=C(O)CCCCCn1c(SCC(=O)c2ccc(O)c(O)c2)nc2ccsc2c1=O | 9% | 13 | 15% | . | -3% | 16%
Cc1ccc(-n2c(=O)c3ccc(C(=O)NCc4ccco4)cc3n(CC(=O)Nc3ccc(C)c(F)c3)c2=O)cc1 | 1% | . | ? | -5% | -9% | -25%
COc1ccc(NC(=O)CSCC(=O)N2CCN(c3cccc(C(F)(F)F)c3)CC2)cc1 | -9% | 0 | ? | 1% | -1% | 15µM*
COc1ccc(C(=O)NCc2ccccc2)cc1S(=O)(=O)N1CCCc2ccccc21 | 3% | 5 | 16µM* | 10% | 1% | ?
Cc1ccc(CCNC(=O)CN(c2ccc(C(C)C)cc2)S(=O)(=O)c2c(C)nn(C)c2C)cc1 | -6% | . | ? | 1% | -24% | 23µM*
O=C(CCN1CCOCC1)NNC(=O)Nc1cccc([N+](=O)[O-])c1 | 35% | i | 1% | 2% | -9% | 4%
Cc1ccc2c(c1)cc(C(=O)NCc1ccccc1)n2C | 3% | 10 | 20% | 1% | 2% | -10%
O=C(/C=C/c1ccccc1)CC(=O)c1ccccc1 | -25% | -18 | ? | . | 29% | ?
COc1ccc(N2C(=O)CC(Sc3nccc(C)n3)C2=O)cc1 (centres undefined) | 0% | 2 | -22% | 0% | -2% | -29%
O=c1c(-c2ccccc2)nc2cnc(Nc3ccccc3)nc2n1Cc1cccs1 | . | . | -10% | . | . | 19%
COc1cccc(NC(=O)C2CCCN(c3ncnc4onc(C)c34)C2)c1 (centres undefined) | -22% | . | 21µM* | 5% | ? | 21µM*
Cc1ccc(C(CC(=O)O)NC(=O)CN2C(=O)c3ccccc3C2=O)cc1 (centres undefined) | 14% | 13 | -1% | -10%[0.0935 µM] | 7% | 3%
CCn1c(C(=O)N2CCC(C(=O)NCc3ccc(OC)cc3)CC2)cc2sccc21 | -8% | 6 | ? | 5% | 3% | -15%
O=P(COCCCCCOCP(=O)(c1ccccc1)c1ccccc1)(c1ccccc1)c1ccccc1 | -70% | ? | 16µM* | 6% | ? | 18µM*
COc1ccccc1Nc1cc(C)nc2nc(-c3ccccc3)nn12 | -2% | . | 16µM* | 1% | 0% | ?
N#C/C(=C/c1cccs1)c1nc2ccccc2[nH]1 | -27% | 9 | ? | ? | -18% | ?
O=C(CNC(=O)c1ccccc1)N/N=C/c1ccccc1Cl | 3% | -18 | 1% | 0% | 3% | 14%
CCCCOc1ccc(C2=NC(c3cccs3)=Nc3ccc(CC)cc3N2)cc1 | -20% | . | 21µM* | 7% | -6% | ?
COc1cc2c(cc1OC)C(COc1ccccc1OC)N(C(=O)CC(C)C)CC2 (centres undefined) | -22% | . | ? | 10% | 2% | 18µM*
O=S(=O)(NCc1ccc(Cl)cc1)c1ccc(-c2cnc(C3CC3)o2)cc1 | -21% | . | ? | -9% | ? | ?
Cc1nn(-c2ccccc2)cc1/C=N/NC(=O)c1cccs1 | -11% | -22 | ? | . | -2% | ?
COc1cccc(N2CC(NC(=O)C3CCCCC3)CC2=O)c1 (centres undefined) | 1% | . | -29% | 0% | 0% | -2%
Cc1ccc(S(=O)(=O)c2c(C)nn(C(C)(C)C)c2OC(=O)c2ccc(Br)o2)cc1 | -81% | -72* | ? | 4% | ? | ?
CCCCOc1ccc(C(=O)NCCS(=O)(=O)N2CCN(c3ccccc3OC)CC2)cc1 | -11% | . | 5.8µM* | 7% | ? | 7.3µM*
O=[N+]([O-])c1ccc(Oc2ccc(S(=O)(=O)Nc3ccccc3)cc2)cc1 | -24% | -72* | ? | 0% | 3% | 10µM*
SMILES | HepG2 viability | IL-1B inflam inh | TDP1 cell CPT | TDP1 block | TGFb inhibitor | DT40 TDP1 no CPT
CCc1ccc(NC(=O)C2CCN(S(=O)(=O)c3ccc4c(c3)NC(=O)CO4)CC2)cc1 | -13% | ? | ? | 2% | ? | ?
Cc1nc(N2CCN(C(=O)c3ccco3)CC2)c(C#N)c2c1CCCC2 | -16% | -84* | 0% | 0% | ? | ?
CCOC(=O)C1(Cc2cccc(Cl)c2)CCCN(C(=O)c2ccoc2C)C1 (centres undefined) | -6% | -101* | 21µM* | 2% | -11% | 18µM*
CC(C(=O)NC1CCCC1)N1CCN(S(=O)(=O)c2ccc(C(C)(C)C)cc2)CC1 (centres undefined) | -3% | -1 | 21µM* | 0% | 1% | 10µM*
Cc1ccc([C@H]2C[C@@H](O)[C@H](n3cc(C4CC4)nn3)CN2CC2CCCCC2)cc1 | -7% | -4 | ? | . | 0% | 18µM*
C=CC[C@@H](Cc1ccc(F)cc1)C(=O)OC[C@@H]1CCCN1C(=O)[C@@H](CC=C)CC(=O)N[C@H](CO)Cc1ccccc1 | -36% | ? | 10µM* | 1% | ? | 16µM*
CCc1ccccc1OCC(=O)OCC(=O)Nc1cc(C)on1 | 3.2µM* | 5 | -4% | 1% | 10% | 12%
Cc1c(CCCl)c(Cl)n2c(nc3ccccc32)c1C#N | -21% | -113* | 0.92µM* | . | ? | 0.65µM*
Cc1cc(NC(=O)c2coc(=O)c(Br)c2)ccc1C(C)C | -71% | . | 0.52µM* | 3% | ? | 1.8µM*
CCOC(=O)c1c(S(=O)(=O)N2CCC(C(=O)N3CCN(c4cc(C)ccc4C)CC3)CC2)c(C)n(C)c1C | -12% | . | ? | 10% | -27% | 23µM*
COCCCn1c2nc3ccccc3nc2c2c(=O)n(Cc3ccc(Cl)cc3)cnc21 | 1% | -15 | ? | 2% | 0% | 18µM*
Cc1ccc(-c2csc3nc(CN(C)Cc4ccccc4)[nH]c(=O)c23)cc1 | -34% | 31 | ? | 3% | ? | 26µM*
Cc1ncc2c(c1CNC(=O)c1ccc3c(c1)OCO3)CCN(C(=O)c1noc3c1CCCC3)C2 | . | . | 0%[9.04 µM] | . | . | -12%
COc1ccc(-c2nc(C#N)c(NCCCN(C)C)o2)cc1OC | 7% | -3 | -18% | 0% | 7% | -5%
